# ± gives the standard deviation of the averaged measurements.
# What was measured:
# Experiment in all cases: cell viability (% of vehicle); higher = less cytotoxic
# Settings in all cases: 10 µM; 72 h
# [1] = test system: HCI01 (cells of a triple-negative basal-like breast cancer xenograft)
# [2] = test system: HCI09 (cells of a triple-negative luminal androgen receptor type breast cancer xenograft)
# [3] = test system: HCI11 (cells of an ER-positive luminal breast cancer xenograft)
# [4] = test system: HCI13 (cells of an ER-positive luminal breast cancer xenograft)
# [5] = test system: HCI16 (cells of a triple-negative basal-like breast cancer xenograft)
# [6] = test system: UCD52 (cells of a triple-negative basal-like breast cancer xenograft)
# [7] = test system: WHIM2 (cells of a triple-negative basal-like breast cancer xenograft)
# [8] = test system: WHIM30 (cells of a triple-negative basal-like breast cancer xenograft)
# [9] = test system: HCI03 (cells of an ER-positive luminal breast cancer xenograft)
# 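Also: PDX cells carrying CMV promoter-driven luciferase, viability read as total photon flux per second by IVIS imaging following D-luciferin, vehicle control 0.1% DMSO.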
smiles,measurement,setting,value
OCC1OC(O)C(O)C(O)C1O [Dextrose (D-glucose)],cell viability,[1],123.4 ± 0.67
same,cell viability,[2],106 ± 1.3
same,cell viability,[3],125
same,cell viability,[4],124 ± 6.9
same,cell viability,[5],110
same,cell viability,[6],88.77 ± 0.6
same,cell viability,[7],105 ± 3.9
same,cell viability,[8],153 ± 12
CC(=O)c1c(C)c2cnc(Nc3ccc(N4CCNCC4)cn3)nc2n(C2CCCC2)c1=O.O=S(=O)(O)CCO,cell viability,[1],154 ± 77
same,cell viability,[2],78 ± 29
same,cell viability,[3],154
same,cell viability,[4],179 ± 75
same,cell viability,[5],180
same,cell viability,[6],105 ± 7.7
same,cell viability,[7],103 ± 13
same,cell viability,[8],145 ± 2.8
CO[C@H]1C[C@@H]2CC[C@@H](C)[C@@](O)(O2)C(=O)C(=O)N2CCCC[C@H]2C(=O)O[C@H]([C@@H](C)C[C@@H]2CC[C@@H](OCCO)[C@H](OC)C2)CC(=O)[C@H](C)/C=C(\C)[C@@H](O)[C@@H](OC)C(=O)[C@H](C)C[C@H](C)/C=C/C=C/C=C/1C [Everolimus (RAD001)],cell viability,[9],69.8
same,cell viability,[2],27.5 ± 4
same,cell viability,[3],102
same,cell viability,[4],54.91 ± 0.39
same,cell viability,[5],179
same,cell viability,[6],55.2 ± 9.9
same,cell viability,[7],41.9 ± 4.8
same,cell viability,[8],160 ± 35
C[C@@H]1C\C=C/C=C\C=C/C=C\[C@H](O[C@@H]2O[C@H](C)[C@@H](O)[C@H](N)[C@@H]2O)C[C@@H]2O[C@](O)(C[C@@H](O)C[C@H]3O[C@@H]3/C=C\C(=O)O1)C[C@H](O)[C@H]2C(=O)O [Natamycin],cell viability,[9],137
same,cell viability,[2],121 ± 19
same,cell viability,[3],146
same,cell viability,[4],144.5 ± 1.4
same,cell viability,[6],156 ± 48
same,cell viability,[7],103 ± 9.2
same,cell viability,[8],199 ± 34
OCC1OC(Oc2cc(O)cc(C=Cc3ccc(O)cc3)c2)C(O)C(O)C1O (stereo not drawn) [Polydatin],cell viability,[1],155 ± 18
same,cell viability,[2],113 ± 15
same,cell viability,[3],142
same,cell viability,[4],99.9 ± 1.1
same,cell viability,[5],195
same,cell viability,[7],109 ± 35
O=c1c(-c2ccc(O)cc2)coc2cc(O)ccc12 [Daidzein],cell viability,[1],146 ± 37
same,cell viability,[9],155
same,cell viability,[3],114
same,cell viability,[5],180
same,cell viability,[6],149 ± 13
same,cell viability,[7],119 ± 7.2
O=C(O)C1=CC(=NNc2ccc(S(=O)(=O)Nc3ccccn3)cc2)C=CC1=O [Sulfasalazine],cell viability,[9],124
same,cell viability,[2],119 ± 9.1
same,cell viability,[3],137
same,cell viability,[4],161 ± 27
same,cell viability,[5],180
same,cell viability,[6],100 ± 5
same,cell viability,[7],105 ± 8.7
same,cell viability,[8],181 ± 26
CCCCOc1ccc(CC(=O)NO)cc1 [Bufexamac],cell viability,[1],182.8 ± 1.2
same,cell viability,[2],140 ± 6.6
same,cell viability,[3],173
same,cell viability,[4],141 ± 35
same,cell viability,[6],148 ± 29
same,cell viability,[7],112 ± 2.7
same,cell viability,[8],102 ± 3.6
CNCCc1ccccn1.Cl.Cl [Betahistine 2HCl],cell viability,[9],134
same,cell viability,[2],103 ± 23
same,cell viability,[3],140
same,cell viability,[4],89.7 ± 17
same,cell viability,[6],133 ± 48
same,cell viability,[7],93.5 ± 30
same,cell viability,[8],186 ± 14
"Nc1ccccc1NC(=O)c1ccc(CNc2nccc(-c3cccnc3)n2)cc1 [Mocetinostat (MGCD0103, MG0103)]",cell viability,[9],87
same,cell viability,[2],78.4 ± 73
same,cell viability,[3],5.73
same,cell viability,[4],150 ± 160
same,cell viability,[7],109 ± 13
O=c1[nH]c(=O)n(C2CC(O)C(CO)O2)cc1I (stereo not drawn) [Idoxuridine],cell viability,[1],165 ± 77
same,cell viability,[2],106 ± 8.6
same,cell viability,[3],106
same,cell viability,[5],129
same,cell viability,[6],112 ± 6.1
same,cell viability,[8],116.3 ± 1.1
CC12CCC(=O)C=C1C1CC1C1C2CCC2(C)C1C1CC1C21CCC(=O)O1 (stereo not drawn) [Drospirenone],cell viability,[9],150
same,cell viability,[2],178 ± 190
same,cell viability,[4],84.8 ± 24
same,cell viability,[7],39.5 ± 12
CC[C@]1(O)C[C@H]2CN(CCc3c([nH]c4ccccc34)[C@@](C(=O)OC)(c3cc4c(cc3OC)N(C=O)[C@H]3[C@@](O)(C(=O)OC)C(OC(C)=O)[C@]5(CC)C=CCN6CC[C@]43C65)C2)C1.O=S(=O)(O)O (stereo partly drawn) [Vincristine],cell viability,[9],111
same,cell viability,[2],91.3 ± 26
same,cell viability,[3],112
same,cell viability,[4],42.2 ± 2.8
same,cell viability,[5],200
same,cell viability,[6],85.1 ± 13
same,cell viability,[7],90.5 ± 12
same,cell viability,[8],153 ± 16
